Assay outcomes deposited in PubChem by National Center for Advancing Translational Sciences (NCATS).
Sampled rows, rich in hits. Any-hit rate of the full collection: about 21%.
NS1 function inh – blocks influenza NS1 protein function | Potency, µM (doses to about 46.1 µM) | hit rate 0.4% among 270,000; calls by dose curve; also: actives are rising curves; nearly all actives have a fitted effect of over 50% in size
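S. cerevisiae expressing influenza A NS1, grown in glucose, washed, then diluted 1:100 into pH 6.0 -URA galactose medium with 23 nl compound. Growth recovery read as OD600; NS1-free strain serves as control.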
Pf growth 96h – P. falciparum growth inhibition at 96 hour, primary screen for plastid delayed-death inhibitors; AID 504834; Potency, µM (top dose mostly 28.7 µM), usual class: inhibitors; P. falciparum luciferase reporter growth, 96 h; hit rate 6.9% among 320,000
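Cell-based qHTS: luciferase-tagged P. falciparum in erythrocytes (2% hematocrit, 0.05% parasitemia final) incubated with compounds for 96 hours, 37 C, 5% CO2; luciferase detection reagent then added and luminescence measured.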
Cycloheximide cs – affects cycloheximide protein synthesis inhibition readout, counter-screen; cell reporter, cycloheximide protein synthesis inhibition counterscreen; max response, %; hit rate 12% among 300,000; in the data active = max response mostly above about 13%, no sharp cut-off; inactive = mostly below about 14%; also: read at 38.3 µM for the half of the compounds with a filed dose
Pf growth 48h – P. falciparum growth inhibition at 48 hours (one generation). hit rate 5.9% among 310,000. Potency, µM (highest dose often 28.7 µM), most hits filed as inhibitors. P. falciparum luciferase growth in erythrocytes, 48 h
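Firefly luciferase activity from engineered P. falciparum reports growth; inhibitors lower the luminescent signal. Cultures contained 2% hematocrit erythrocytes at 0.1% final parasitemia.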
Shiga toxin inh – Shiga toxin inhibition; Vero cells, Shiga toxin protein synthesis inhibition reporter; inhibition, % at 38.7 µM; hit rate 9.2% among 290,000; AID 2315; in the data active = inhibition mostly above about 28%, no sharp cut-off; inactive = mostly below about 43%
Sm TGR inh – inhibitors of Schistosoma mansoni thioredoxin glutathione reductase; Potency, µM (doses to about 114 µM), usual class: inhibitors; hit rate 3% among 360,000; purified TGR, DTNB reduction, TNB absorbance 405 nm; Q962Y6; also: nearly all actives have a fitted effect of over 60% in size
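TGR 20 nM + NADPH 100 uM (dispensed conc.), cpd preinc 15 min RT; start with NADPH (500 uM addition) then DTNB (15 mM addition). Kinetic TNB absorbance, 405 nm filter. Four-parameter Hill fit across titration.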
Each line names hits and unclear results; the compound was inactive in the other large screens; ! = not confirmed by another sample. Unless noted, calls follow the shape of the dose curve; as a rule, active = well fitted curve in the direction sought with a large enough effect; inconclusive = small, poorly fitted or top-dose-only effect, or another doubt; inactive = no such curve, though single readings can be large; an effect the other way counts as inactive or inconclusive.

CC1CCN(C(=O)Nc2cccc(NC(=O)N3CCC(C)CC3)c2)CC1	none
CC1(C)CC(=O)C(C2C3=C(CC(C)(C)CC3=O)Oc3ccccc32)=C(O)C1 (configuration not stated)	Sm TGR inh 7.9µM (no result: Pf growth 96h, Pf growth 48h)
COc1cc(NC(=O)CN2C(=O)C(C)N(c3ccc(C)cc3)C2=O)cc(OC)c1 (configuration not stated)	none (no result: NS1 function inh, Cycloheximide cs, Shiga toxin inh)
CCOC(=O)c1ccc(N=C2S/C(=C\c3cc(C)n(-c4cccnc4)c3C)C(=O)N2C)cc1	Pf growth 96h inconclusive (no result: Pf growth 48h)
COc1ccc(C(=O)N2c3ccccc3C(C)(c3ccc(Cl)cc3)CC2(C)C)cc1 (configuration not stated)	none (no result: NS1 function inh, Pf growth 96h, Cycloheximide cs, Pf growth 48h, Shiga toxin inh)
O=C(COCc1cc(-c2ccc3c(c2)OCO3)on1)Nc1cc(C(F)(F)F)ccc1Cl	none (no result: NS1 function inh, Pf growth 96h, Cycloheximide cs, Pf growth 48h, Shiga toxin inh)
CC(C)C1Nc2c(O)cc(Cl)c([N+](=O)[O-])c2C2C=CCC21 (configuration not stated)	Sm TGR inh 7.1µM
CCOCCCNC(=O)C1CC(=O)N(C2CCCC2)C1 (configuration not stated)	Pf growth 96h 11.7µM
COc1ccc(CCNc2nc3c(-c4cccc(C)c4)nnn3c3ccccc23)cc1OC	none (no result: NS1 function inh, Pf growth 96h, Cycloheximide cs, Pf growth 48h, Shiga toxin inh)
CCCCC(=O)Nc1cc(C)c(NC(=O)c2ccco2)cn1	Pf growth 96h inconclusive
CCOc1ccccc1CNC(=O)c1ccc(Cn2c(=O)c3cccn3c3cccnc32)cc1	none (no result: NS1 function inh, Pf growth 96h, Cycloheximide cs, Pf growth 48h, Shiga toxin inh)
c1ccc(-c2cnnn2-c2ccccc2)cc1	Pf growth 96h 0.828µM
Cc1ccc(-c2nn3c(C)nnc3s2)cc1NC(=O)C(C)C	Pf growth 96h inconclusive (no result: Pf growth 48h)
CC(=NCCc1c[nH]c2ccccc12)c1c(O)n(Cc2ccccc2)c(=O)[nH]c1=O	Pf growth 96h inconclusive, Pf growth 48h inconclusive
COC(=O)c1ccc(/C=C(\C#N)c2nc3ccccc3s2)cc1	none
c1ccc(CCc2cccnc2)nc1	none (no result: Pf growth 96h, Cycloheximide cs, Pf growth 48h, Shiga toxin inh, Sm TGR inh)
c1ccc(-n2ncc3c(NCc4ccco4)ncnc32)cc1	Cycloheximide cs 52.6, Shiga toxin inh 84.7, Sm TGR inh inconclusive (no result: Pf growth 96h)
NC(=O)c1cccc2c3c([nH]c12)CCCC3	Cycloheximide cs 35.8, Shiga toxin inh 86.5
CN(C)S(=O)(=O)c1ccc(C(=O)Nc2nc(-c3cccs3)cs2)cc1	Pf growth 96h inconclusive (no result: Pf growth 48h)
Clc1ccc(C2Nc3cccc4cccc(c34)N2)cc1Cl	Pf growth 48h inconclusive, Sm TGR inh 14.1µM (no result: Shiga toxin inh)
Cc1sc(NC(=O)/C=C/C(=O)O)c(C(N)=O)c1-c1ccc(C(C)(C)C)cc1	Pf growth 48h 8.3µM
c1ccc(Cc2ccc(OCCn3cncn3)cc2)cc1	none (no result: Pf growth 96h)
COc1ccccc1/C=C/C=N/NC(=O)c1cc(-c2ccc(C)o2)[nH]n1	Pf growth 96h inconclusive, Pf growth 48h inconclusive, Sm TGR inh inconclusive
CCS(=O)(=O)N1Cc2ccccc2CC1C(=O)Nc1ccc(F)c(F)c1F (configuration not stated)	Cycloheximide cs 25
COCc1cc(=O)[nH]c(Nc2nc3ccc(C)cc3o2)n1	Pf growth 96h inconclusive, Cycloheximide cs 42.8, Pf growth 48h 2.94µM, Shiga toxin inh 82.3
Cn1c(CN2CCCC2)nc2cc(NC(=O)COc3ccc(Cl)cc3)ccc21	Pf growth 48h inconclusive (no result: Pf growth 96h)
CCOC(=O)c1cnn(-c2nc(-c3ccc(C)cc3)cs2)c1C(F)(F)F	none
COCCn1nnnc1C(c1cccc(C#N)c1)N1CCCCCC1 (configuration not stated)	Pf growth 48h inconclusive
Cc1ccc(NC(=O)CSc2ncc3ccccn23)cc1	Cycloheximide cs 28.1, Shiga toxin inh 69.6
CCOc1ccc(C(=O)Nc2ccc(C(=O)OCc3cc(=O)n4nc(CC)sc4n3)cc2)cc1	none (no result: NS1 function inh, Pf growth 96h, Cycloheximide cs, Pf growth 48h, Shiga toxin inh)
CN1CCC(=C2c3ccccc3CC(=O)c3sccc32)CC1	Pf growth 96h 10µM, Pf growth 48h 15µM, Sm TGR inh 50µM!
COc1cc(NC(=O)CCc2nnc3ccc(N4CCCCC4)nn23)cc(OC)c1OC	Pf growth 96h 10µM, Pf growth 48h inconclusive
O=C(CSc1nccc(=O)[nH]1)N1N=C2/C(=C/c3ccco3)CCCC2C1c1ccco1 (configuration not stated)	Sm TGR inh 22µM (no result: NS1 function inh)
COc1ccc(NC(=O)CSc2nc3ccccc3c(=O)n2CCCN2CCC(C)CC2)c(OC)c1	Pf growth 48h inconclusive (no result: NS1 function inh)
OCC1(CCOc2ccccc2)CCN(CCCn2cccn2)CC1	Pf growth 96h 10µM
CCN(CC)CCOc1ccc(/C(=C(/Cl)c2ccccc2)c2ccccc2)cc1	Pf growth 96h 9.3µM, Pf growth 48h 9.3µM!
Cc1ccc(NC(=O)c2ccc3c(c2)OCO3)cc1Cl	Pf growth 96h inconclusive, Cycloheximide cs 45, Shiga toxin inh 90
Fc1ccc(-c2cc(-c3nc(-c4ccc(Cl)cc4)no3)[nH]n2)cc1	none (no result: NS1 function inh, Pf growth 96h, Cycloheximide cs, Pf growth 48h, Shiga toxin inh)
Cn1c(SCC(=O)N/N=C/c2ccc([N+](=O)[O-])s2)nnc1-c1ccc(Cl)cc1	Pf growth 96h 5.2µM, Cycloheximide cs 10, Pf growth 48h 10µM, Sm TGR inh inconclusive
CCn1c(SCc2ccccc2F)nc(=O)c2c(C(=O)OC)cc(C3CC3)nc21	none (no result: NS1 function inh, Pf growth 96h, Cycloheximide cs, Pf growth 48h, Shiga toxin inh)
CCOc1ccccc1NC(=O)CNC(=O)CNC(=O)Cc1ccccc1	Pf growth 96h inconclusive
CCCOc1ccc(/C(O)=C2/C(=O)C(=O)N(CCCN3CCOCC3)C2c2ccncc2)cc1 (configuration not stated)	NS1 function inh 10µM, Pf growth 96h inconclusive, Pf growth 48h inconclusive, Sm TGR inh 11µM
Clc1ccc(C(c2nnnn2C2CCCC2)N2CCN(Cc3ccncc3)CC2)cc1 (configuration not stated)	Pf growth 48h inconclusive (no result: Pf growth 96h)
COc1cccc(C(=O)Nc2ccc3[nH]c(=O)[nH]c3c2)c1OC	Shiga toxin inh 54
COc1ccc(-c2cnc(N)nc2-c2ccc(OCc3ccccc3)cc2O)cc1	Pf growth 96h 15µM, Pf growth 48h inconclusive
O=C(Nc1nccs1)c1ccc(S(=O)(=O)N2CCOCC2)cc1	Cycloheximide cs 15
CCOC(=O)c1c(NC(=O)C2CCCCC2)sc2c1CCN(C(C)C)C2	Pf growth 96h 13µM
COc1ccc(C(=O)Nc2nccs2)cc1	Cycloheximide cs 29 (no result: Shiga toxin inh)
O=C(c1ccc2nc(Cc3cccc(Cl)c3)oc2c1)N1CCC[C@H]1CO	none
COC(=O)[C@]1(C)N[C@H](c2ccc(-c3ccc(F)cc3)cc2)[C@@H]2C(=O)N(C)C(=O)[C@@H]21	Pf growth 48h inconclusive (no result: NS1 function inh, Cycloheximide cs, Shiga toxin inh)
COc1cccc(-n2c(=O)c3cc(OC)c(OC)cc3n(CC(=O)Nc3ccccc3)c2=O)c1	none (no result: NS1 function inh, Pf growth 96h, Cycloheximide cs, Pf growth 48h, Shiga toxin inh)
O=C1NC(=O)N(c2cccc(Cl)c2)C(=O)/C1=C\c1ccc(Sc2nc3ccccc3[nH]2)o1	Sm TGR inh 7.08µM
CCNC(=O)c1c(NC(=O)Cc2coc3cc(C)cc(C)c23)sc2c1CCCC2	none (no result: NS1 function inh, Pf growth 96h, Cycloheximide cs, Pf growth 48h, Shiga toxin inh)
Cc1cc(C(=O)COc2ccccc2[N+](=O)[O-])c(C)n1C1CC1	Cycloheximide cs 28, Shiga toxin inh 65, Sm TGR inh inconclusive (no result: NS1 function inh)
O=C(NC1CCCCC1)Oc1cc2oc(=O)sc2cc1Cl	Pf growth 96h inconclusive, Cycloheximide cs 16, Sm TGR inh inconclusive
Cc1nnc2sc(-c3ccncc3)nn12	Pf growth 48h inconclusive
CCOC(=O)[C@@H]1C(c2c(OC)cc(OC)cc2OC)=NO[C@@H]1C(=O)OCC	none
O=C(NCc1ccccc1)c1cc(-c2cccc(O)c2)on1	Cycloheximide cs 25, Shiga toxin inh 61
